Assay results from PubChem BioAssay (NCATS).
Records with an inconclusive call do not appear. Entries that show only a call come without a potency. A number with no mark means an inactive call. Activity calls are given as the source filed them. Calls come from the whole dose curve; as a rule, active = well fitted curve in the direction sought with a large enough effect; inconclusive = small, poorly fitted or top-dose-only effect, or another doubt; inactive = no such curve, though single readings can be large; an effect the other way counts as inactive or inconclusive.

How the values were obtained:
MKL-1 = test: qHTS assay to identify novel small-molecules to repurpose for Merkel cell carcinoma treatment (AID 1296009); conditions: MCC and control cell lines, CellTiter-Glo viability, 72 h; series mostly up to 46 µM; note: nearly all actives have a fitted effect of over 60% in size
In short: (§1)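 Dose-response viability screen; 72 hr exposure at 37 degree celsius; CellTiter-Glo added, 10 min room temperature, luminescence read; RLUs scaled between no-cell and DMSO wells.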

MKL-2 = test: as above; conditions: MCC and control cell lines, CellTiter-Glo viability, 72 h; series mostly up to 46 µM
In short: as §1

UISO = test: as above; conditions: MCC and control cell lines, CellTiter-Glo viability, 72 h; series mostly up to 46 µM
In short: as §1

WaGa = test: as above; conditions: MCC and control cell lines, CellTiter-Glo viability, 72 h; series mostly up to 46 µM
In short: as §1

C33A = test: Primary qHTS to identify gynecologic anti-cancer compounds using libraries of approved drugs and bioactive compounds (AID 1345084); conditions: Gynecologic cancer cell panel viability, ATPlite luminescence, 48 h; series mostly up to 57.5 µM; note: nearly all actives have a fitted effect of over 55% in size
In short: (§2)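 Cytotoxicity screen measuring ATP content by luciferase luminescence. Each compound is applied at five concentrations for 48 h at 37 C with 5% CO2.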

CAOV3 = test: as above; conditions: Gynecologic cancer cell panel viability, ATPlite luminescence, 48 h; series mostly up to 57.5 µM
In short: as §2

CASKI = test: as above; conditions: Gynecologic cancer cell panel viability, ATPlite luminescence, 48 h; series mostly up to 57.5 µM
In short: as §2

Es-2 = test: as above; conditions: Gynecologic cancer cell panel viability, ATPlite luminescence, 48 h; series mostly up to 57.5 µM
In short: as §2

HeLa = test: as above; conditions: Gynecologic cancer cell panel viability, ATPlite luminescence, 48 h; series mostly up to 57.5 µM
In short: as §2

NIH3T3 = test: qHTS assay to identify novel small-molecules to repurpose for Merkel cell carcinoma treatment (AID 1296009); conditions: MCC and control cell lines, CellTiter-Glo viability, 72 h; at 44.8 µM (top of the series) unless noted; note: nearly all actives have a fitted effect of over 60% in size
In short: as §1
Potency is the fitted concentration of half-maximal effect.

| SMILES | Potency (MKL-1) | Potency (MKL-2) | Potency (UISO) | Potency (WaGa) | Potency (C33A) | Potency (CAOV3) | Potency (CASKI) | Potency (Es-2) | Potency (HeLa) | outcome (NIH3T3) |
| --- | --- | --- | --- | --- | --- | --- | --- | --- | --- | --- |
| NC/C=C/C(=O)O | inactive | inactive | inactive | inactive | inactive | inactive | inactive | inactive | inactive | – |
| CN1C(=O)CC[C@H]1c1cccnc1 | inactive | inactive | inactive | inactive | inactive | inactive | inactive | inactive | – | – |
| CSc1ccc(C(=O)c2[nH]c(=O)[nH]c2C)cc1 | inactive | inactive | inactive | inactive | inactive | inactive | inactive | inactive | 2 µM (active) | inactive |
| CCN1CCC[C@H]1CNC(=O)c1c(O)c(Cl)cc(Cl)c1OC | inactive | inactive | inactive | inactive | inactive | inactive | inactive | inactive | inactive | – |
| CC(=O)Oc1cc(C(C)C)c(OCCN(C)C)cc1C | inactive | inactive | inactive | inactive | inactive | inactive | inactive | – | inactive | inactive |
| OC(CCN1CCCCC1)(c1ccccc1)C1CCCCC1 (centres undefined) | inactive | inactive | inactive | inactive | inactive | inactive | inactive | inactive | – | – |
| CN(C)C/C=C(/c1ccc(Br)cc1)c1cccnc1 | inactive | inactive | inactive | inactive | inactive | inactive | inactive | – | inactive | inactive |
| CCN(CC)CC(=O)Nc1c(C)cccc1C | inactive | inactive | inactive | inactive | inactive | inactive | inactive | inactive | inactive | inactive |
| CN(C)CCN(Cc1cccs1)c1ccccn1 | inactive | inactive | inactive | inactive | inactive | inactive | inactive | inactive | inactive | – |
| NS(=O)(=O)c1cc2c(cc1Cl)NC(C1CC3C=CC1C3)NS2(=O)=O (centres undefined) | inactive | inactive | inactive | inactive | inactive | inactive | inactive | inactive | – | – |
| CCN1CCc2nc(N)oc2CC1 | inactive | inactive | inactive | inactive | inactive | inactive | inactive | inactive | inactive | – |
| Cc1ccc(S(=O)(=O)NC(=O)NN2CCCCCC2)cc1 | inactive | inactive | inactive | inactive | inactive | inactive | inactive | inactive | inactive | – |
| O=C(O)CCCCCCCC(=O)O | inactive | inactive | inactive | inactive | inactive | inactive | inactive | inactive | inactive | inactive |
| Cc1nnc(SCC2=C(C(=O)O)N3C(=O)[C@@H](NC(=O)Cn4cnnn4)[C@H]3SC2)s1 | inactive | 13.3 µM (active) | inactive | – | inactive | inactive | inactive | inactive | inactive | – |
| COc1ccc2c(c1OC)C(=O)O[C@@H]2[C@H]1c2c(cc3c(c2OC)OCO3)CCN1C | inactive | inactive | – | – | inactive | – | – | inactive | – | – |
| O=C(CCCN1CCC(O)(c2cccc(C(F)(F)F)c2)CC1)c1ccc(F)cc1 | inactive | – | inactive | inactive | inactive | inactive | inactive | inactive | inactive | – |
| CCn1ccnc1CC1COc2ccccc2O1 (centres undefined) | inactive | inactive | inactive | inactive | inactive | inactive | inactive | inactive | inactive | – |
| CCCCNC(=O)NS(=O)(=O)c1ccc(C)cc1 | inactive | inactive | inactive | inactive | inactive | – | inactive | inactive | inactive | – |
| C[C@H](CS)C(=O)N1CCC[C@H]1C(=O)O | inactive | inactive | inactive | inactive | inactive | inactive | inactive | inactive | inactive | – |
| CCCN(CCC)CCc1cccc2c1CC(=O)N2 | inactive | inactive | inactive | inactive | inactive | – | inactive | inactive | inactive | – |
| CCCN1C[C@H](CSC)C[C@@H]2c3cccc4[nH]cc(c34)C[C@H]21 | inactive | inactive | inactive | inactive | inactive | inactive | inactive | inactive | inactive | – |
| CN(C)C(=O)Oc1cccc([N+](C)(C)C)c1 | inactive | inactive | inactive | inactive | inactive | – | inactive | inactive | – | – |
| CCN(CC)CCOCCOC(=O)C1(c2ccccc2)CCCC1 | inactive | inactive | inactive | – | inactive | inactive | inactive | inactive | inactive | – |
| CCCCCN(CCCCC)C(=O)C(CCC(=O)O)NC(=O)c1ccc(Cl)c(Cl)c1 (centres undefined) | inactive | inactive | inactive | inactive | inactive | inactive | inactive | inactive | inactive | – |
